# Bioassay records: PubChem, several laboratories
# CYP2C19 activ – human CYP2C19 activators, primary screen, biochemical, luminescence. recombinant CYP2C19, luciferin-H EGE luminescence; active compounds read high; 0 = fully inhibited enzyme, 1 = untreated enzyme. activation factor at 5 µM. 96,000 tested, under 10 active;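 active = activation factor of at least 2 at 5 µM in the primary screen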;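 note: 0 = wells with 2.5 mM tranylcypromine and 1 = vehicle-only wells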
# Cav32 inh – Cav3.2 calcium influx blockers – cell-based, Fluo-4 calcium fluorescence, FDSS, MLSMR library, primary screen | Voltage-dependent T-type calcium channel subunit alpha-1H (Homo sapiens), O95180 | Cav3.2-expressing cells; active compounds read low | B-score at 10 µM | hit rate 4% among 100,000 | AID 449739, 2010;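 active = single-dose well whose peak fluorescence ratio is a statistical outlier from its plate by either plate-standardised score or position-corrected B-score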
# CYP2C9 inh – blockers of cytochrome P450 2C9 activity – biochemical, luminescence, ADME assay, primary screen; P11712; inhibition, % at 5 µM; CYP2C9 Supersomes, luciferin-H conversion; AID 777, 2007; hit rate 20% among 96,000;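 active = blocking of liver enzyme CYP2C9 beyond about 50% at 5 µM, limit read from the data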
# CYP2C19 inhib – blockers of cytochrome P450 2C19 activity – biochemical, luminescence, ADME assay, primary screen; hit rate 21% among 96,000; inhibition, % at 5 µM; AID 778, 2007; CYP2C19 Supersomes, luciferin-H EGE luminescence, 30 min; P33261;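 active = CYP2C19 inhibition above a set limit at 5 µM in the primary screen, cut at about 50% in these data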;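 note: plate controls were negative control wells for no effect and 2.5 mM tranylcypromine positive control for full effect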
# CYP2C9 activ – human CYP2C9 activators, primary screen, biochemical, luminescence; Cytochrome P450 2C9 (Homo sapiens), P11712; recombinant CYP2C9, luciferin-H conversion; active compounds read high; factor 1 = untreated enzyme, 0 = blocked; activation factor at 5 µM; hit rate 1.4% among 96,000; AID 1024, 2008;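 active = activation factor of 2 or more for CYP2C9 at a 5 µM dose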;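 note: 0 = sulfaphenazole-blocked wells and 1 = vehicle-only wells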
# Starred values were filed as active, the others as inactive; x = no result shown. The list is not random: actives were taken first. Their share in the collection is about 27%.
SMILES,CYP2C19 activ,Cav32 inh,CYP2C9 inh,CYP2C19 inhib,CYP2C9 activ
COc1ccccc1/C=C/C(=O)NCC(=O)N/N=C/c1cc(Br)ccc1OC,0.9,-9.3*,53*,6,0.5
O=C(CC(c1ccccc1)c1ccccc1)Nc1ccc2c(c1)OCCO2,0.6,-3.6*,52*,36,0.5
CC1(c2ccccc2)CC(C)(C)N(C(=O)C2CCCO2)c2ccccc21 (stereo not drawn),0.2,-4.5*,66*,77*,0.3
Cc1ccc(O)c(-c2cc(C(F)(F)F)[nH]n2)c1,0.8,-0.047,25,21,0.8
O=C(NCc1ccco1)c1ccc(Br)c(S(=O)(=O)N2CCCCC2)c1,0.7,-2.1,37,34,0.6
O=C(c1ccc(C#CC2(O)CCCCC2)cc1)N1CCN(C(c2ccccc2)c2ccccc2)CC1,0.6,-5.1*,68*,39,0.3
Cc1ccc(NC(=O)CSc2nc3nc(C)cc(C)c3c(=O)[nH]2)cc1,0.9,0.15,34,10,0.7
CCn1c(CSc2nc3ccccc3[nH]2)n[nH]c1=S,0.4,-2.5,35,56*,0.7
COc1ccc(-c2nc(CSCC(=O)NCCC3=CCCCC3)c(C)o2)cc1OC,0.4,-3.4,46,60*,0.5
COc1ccc(CCNC(=O)COC(=O)c2ccco2)cc1OC,1,-0.0056,-10,-1,1.1
CN(C)CCCNc1cn[nH]c(=O)c1Cl,1,0.12,5,-4,0.9
CCOC(=O)c1ccccc1NC(=O)c1cc2sccc2n1C,0.2,-0.93,62*,79*,0.4
Cc1sc2nc(SCC(=O)N(CCO)CCO)n(C3CCCCC3)c(=O)c2c1C,1,-0.59,16,4,0.8
Cc1ccccc1NC(=O)C1CCC(C)(C(=O)O)C1(C)C (stereo not drawn),1.2,x,-20,-23,1.2
Cc1cc(NC(=O)CSc2nc3c(c(=O)n2Cc2ccccc2)SC(C)C3)no1 (stereo not drawn),x,0.21,x,x,x
O=[n+]1cc(-c2cccc3ccccc23)n([O-])c2c1CCC2,1.1,0.38,2,-9,1
CCOc1ccc(C2C(C#N)=C(N)Oc3cc(C)n(CCN(C)C)c(=O)c32)cc1OCC (stereo not drawn),1.1,0.43,12,-7,0.9
COc1ccc(CONS(=O)(=O)c2ccc(NC(C)=O)cc2)cc1Cl,0.5,1,-4,53*,1
Cc1ccc(OCC(=O)N2CCCCC2)c(Br)c1,0.1,0.35,-9,85*,1.1
CCc1ccc(C(=O)Cn2ncc(Cl)c(Cl)c2=O)cc1,0.9,1,5,10,0.9
Cc1ccc(S(=O)(=O)NCc2ccco2)c(C)c1C,0.4,-1,-254,56*,3.5*
C=CCn1c(=O)c2ccccc2n2c(SCC(=O)NCc3cccs3)nnc12,0.9,1.1,5,15,1
Cc1ccc(/C=c2\sc3nc(-c4ccccc4Br)nn3c2=O)o1,0.9,x,-21,7,1.2
Brc1ccc(-c2noc3c2-c2nc(C4CCCCC4)sc2CC3)cc1,x,-0.17,x,x,x
CCC(=O)Nc1nnc(CSCc2ccc(F)cc2)s1,0.7,0.29,6,35,0.9
SMILES,CYP2C19 activ,Cav32 inh,CYP2C9 inh,CYP2C19 inhib,CYP2C9 activ
CCn1c(SCC(=O)N2CCc3ccccc32)nnc1-c1ccco1,0.5,0.21,33,51*,0.7
COc1ccc(S(=O)(=O)Nc2ccccc2)cc1OC,0.1,1.1,-7,90*,1.1
CCOC(=O)C1CCN(S(=O)(=O)c2cnc[nH]2)CC1,0.4,-0.089,98*,58*,0
O=C(NCC1CCCO1)[C@@H]1CSC2c3ccccc3C(=O)N21 (stereo partly drawn),0.9,-0.29,22,14,0.8
CC(C)CN(C(=O)COC(=O)c1cc2c(s1)CCC2)C1CCS(=O)(=O)C1 (stereo not drawn),1,-0.061,10,-4,0.9
COc1ccc(NC(=O)CSc2nnc(-c3cccs3)n2-c2ccccc2)cc1,1,0.52,-8,-3,1.1
Cc1ccc(-c2noc(CSc3nnnn3C3CCCCC3)n2)cc1,0.8,-4.6*,32,21,0.7
COC(=O)c1ccc(OCC(=O)c2ccccc2OC)cc1,0.1,-0.28,45,90*,0.6
O=C(N1CCOCC1)N1CCN(S(=O)(=O)N2CCCCC2)CC1,0.9,-0.15,6,10,0.9
CCOc1ccc(-c2nnn(CC#N)n2)cc1OC,x,-0.053,x,x,x
C=CCn1c(SCc2c(F)cccc2Cl)nnc1-c1ccco1,0,-1.3,-23,96*,1.2
CCC(=O)Nc1ccccc1-c1nnn(CC(=O)N2c3ccccc3CC2C)n1 (stereo not drawn),0.6,-0.31,78*,45,0.2
Cc1ccccc1NC(=S)N(C)C1(c2ccccc2Cl)CCCCC1=O (stereo not drawn),0.3,-0.98,16,69*,0.8
CC(OC(=O)CCCN1C(=O)c2ccccc2C1=O)C(=O)Nc1ncc(Cl)cc1Cl (stereo not drawn),0.8,0.65,26,20,0.7
FC(F)Oc1ccc(/C=N/c2c(-c3ccc(OC(F)F)cc3)nc3n2CCS3)cc1,x,-0.42,x,x,x
CCOC(=O)C1(P(=O)(c2ccc(Cl)cc2)c2ccc(Cl)cc2)CCC1,0.2,-6.3*,29,80*,0.7
CCOC(=O)CC1C(=O)NC2CCCCC2N1C(=O)Nc1ccc(Cl)cc1 (stereo not drawn),0.7,-0.19,31,31,0.7
CCC(C)(CC(=O)N(C)CCC#N)c1ccccc1 (stereo not drawn),0.6,0.016,18,45,0.8
COC(=O)C1=C(N)OC2=C(C(=O)CCC2)C1c1cccs1 (stereo not drawn),0.7,0.39,23,34,0.8
C/C=C\C=C/C(=O)Nc1cccc(C2=NOC3(C2)C[C@H](C(N)=O)N(C(=O)c2ccc(OC)cc2)C3)c1 (stereo partly drawn),x,0.52,x,x,x
CCCc1[nH]c(=O)c(C#N)c2c1COC(C)(C)C2,0.3,0.061,20,66*,0.8
O=C(NCc1nc2ccccc2[nH]1)c1cccc(S(=O)(=O)N2CCCC2)c1,1,x,39,4,0.6
O=C(O)CCc1nc(-c2ccccc2)c(-c2ccccc2)o1,x,0.23,x,x,x
COc1ccc2cc3cc(C(=O)NCCN4CCN(c5ccccc5F)CC4)oc3nc2c1,0.8,-1.2,32,20,0.7
N#Cc1ccc(Sc2nc3ccccc3[nH]2)cc1C#N,0.2,0.45,31,76*,0.7
C[C@H]1COc2c(N3CCN(C)CC3)c(F)cc3c(=O)c(C(=O)O)cn1c23,x,0.19,x,x,x
Cc1cccc(OCCOc2ccc(/C=N/NC(=O)Cc3nnc(N)s3)cc2)c1,1,0.89,0,-4,1
CCOC(=O)NC(NC(=S)Nc1ccccc1[N+](=O)[O-])C(Cl)(Cl)Cl (stereo not drawn),0,-1.4,93*,98*,0.1
COC(=O)C1=C(C(=O)OC)[C@@H]2N(Cc3ccccc3)c3ccccc3[C@@]23C[C@@H](C(=O)OC)N(C(=O)c2cc(C)oc2C)C3=N1,x,-3*,x,x,x
